MCF10A rereplic – DNA re-replication induction in MCF 10a cells. Potency, µM (series often up to 46.1 µM), hits mostly activators. 350,000 compounds, 2.9% hits. MCF 10A DNA re-replication, Hoechst nuclear intensity, 48 h. AID 624296; further: nearly all actives have a fitted effect of over 50% in size
KB-V1 cytotox – KB-V1 MDR subline cytotoxicity | KB-V1 MDR cells viability, CellTiter-Glo, 72 h | Potency, µM (highest dose often 46.1 µM), usual class: cytotoxic | 400,000 compounds, 3.4% hits | AID 1347076; further: nearly all actives have a fitted effect of over 60% in size
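Readout: CellTiter-Glo luminescence, 10 min after addition. Cells: KB-V1 MDR subline, 72 h at 37 degrees C with compound. Analysis: corrected, normalized data fitted to concentration-effect curves.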
KB-3-1 tox – kills parental KB-3-1 adenocarcinoma cells; KB-3-1 viability, CellTiter-Glo ATP luminescence, 72 h; Potency, µM (titrated, usually from 46.1 µM), usual class: cytotoxic; AID 1347075; 400,000 compounds, 1.4% hits; further: nearly all actives have a fitted effect of over 60% in size
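KB-3-1 cells, DMEM (no phenol red) + 10% FBS; compound by pin transfer, 72 h, 37 °C. Readout: CellTiter-Glo luminescence after 10 min. Data normalized, curve-fitted.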
ELG1 repair inh – ELG1-dependent DNA repair inhibition. HEK293T ELG1-luciferase reporter, luminescence, 16 h; DNA damage induced by 5-fluorouridine. AID 504467. 330,000 compounds, 2.3% hits. Potency, µM (doses to about 46.1 µM), hits mostly inhibitors; further: nearly all actives have a fitted effect of over 55% in size
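Step one: seed 2,000 cells per well. Step two: pin-transfer compound or DMSO alongside 5-fluorouridine. Step three: incubate 16 hr, 37 °C, 5% CO2. Step four: add ONE-Glo, wait 30 min, read luminescence.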
SW480 rerep – inducers of DNA re-replication in SW480 colon cancer cells | Potency, µM (doses to about 46.1 µM), actives largely listed as activators | SW480 DNA re-replication, Hoechst DNA content imaging, 48 h | 340,000 compounds, 1.8% hits | AID 624297; further: nearly all actives have a fitted effect of over 55% in size
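SW480 cells exposed to compounds for 48 hr at 37 C, 5% CO2, then Hoechst-stained 40 min. Nuclear DNA content imaged by fluorescence scanning (405 nm excitation, 500-530 nm emission); re-replication scored as increased high-intensity nuclei.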
Numbers stand for hits; 0 = inactive; ? = inconclusive; - = not tested or not shown; [ ] = remark or other dose. A selection: hits, their analogues and other compounds. The true share with any hit is near 8.2%. The call rests on the fitted dose curve; in most records, active means well fitted curve in the direction sought with a large enough effect; inconclusive means small, poorly fitted or top-dose-only effect, or another doubt; inactive means no such curve, though single readings can be large; an effect the other way counts as inactive or inconclusive.

SMILES	MCF10A rereplic	KB-V1 cytotox	KB-3-1 tox	ELG1 repair inh	SW480 rerep
COc1ccc(C(=O)c2ccc(Br)cc2)c(OC)c1OC	0	0	0	-	?
CCNC(=S)NNC(=O)c1csc2ccccc12	0	?	?	0	0
COCCn1c(C2CCCCC2)nc2sc3ccccc3c(=O)c2c1=O	0	4.11µM	0	0	0
NC(=O)[C@H]1CC2(CC(c3cccc(NC(=O)COc4ccc(Cl)cc4)c3)=NO2)CN1C(=O)CC(c1ccccc1)c1ccccc1 (some centres undefined)	?	0	?	?	0[9.22 µM]
O=c1[nH]cnc2scc(-c3ccc(-c4ccccc4)cc3)c12	0	0	0	?	0
O=C(NCc1ccc(F)c(F)c1)C1Cc2c(-c3ccc4c(c3)OCO4)ccnc2O1 (centres undefined)	-	4.1µM	8.2µM	-	-
CNc1nc(-c2cccs2)cc(C(F)(F)F)c1C#N	18µM	0	0	0	5.8µM
Cc1ccc(CN2CCN(/N=C\C=C\c3ccccc3)CC2)cc1	0	0	0	0	0
Cc1cccc(CSCCNC(=S)Nc2ccccc2)c1	0	18µM	?	?	0
COc1ccc(CCNc2oc(COc3ccccc3Cl)nc2C#N)cc1OC	?	0	0	23µM	0
CCn1c(-c2ccc(N(C)C)cc2)nc2ccccc21	0	16µM	13µM	?	0
O=C(COc1ccc(Cl)cc1)N1CCN(c2ccc([N+](=O)[O-])c(N3CCOCC3)c2)CC1	0	16.4µM	0	?	0
Cc1ccc(NNC(=O)c2cc(C(C)(C)C)nn2Cc2ccccc2)cc1	?	0	12µM	?	0
CCOC(=O)c1cccc(N2CC3CNC(=O)C2(C(=O)OC)N3C)c1 (centres undefined)	0	?	0	0	0
CCC1CN(C(=O)N2CCC(C(=O)NCc3cccc(OC)c3OC)CC2)c2cc(C)ccc2O1 (centres undefined)	0	?	0	14.6µM	0
Cc1cccn2c(=O)c3cc(C(=O)NCCN4CCOCC4)c(=N)n(Cc4ccc(F)cc4)c3nc12	2.3µM	?	16µM	0	?
CCN(CC)c1ccc2c(Cl)cc(=O)oc2c1	?	0	0	0	?
CC(Sc1nncn1C)C(=O)Nc1ccc(N2CCCCC2)cc1 (centres undefined)	0	0	0	?	0
CCOC(=O)c1c(C)[nH]c(C(=O)COC(=O)c2ccncc2)c1C	0	7.3µM	?	0	0
CC1CN(S(=O)(=O)c2ccc(NC(=O)c3cc(-c4ccccc4O)n[nH]3)cc2)CC(C)O1 (centres undefined)	0	0	0	20µM	?
CCCCNC(=O)C1(C)CCC(=O)N1CCOC (centres undefined)	-	0	0	-	-
Cc1ccc(NC(NC(=O)c2ccccc2[N+](=O)[O-])C(Cl)(Cl)Cl)cc1 (centres undefined)	0	21µM	0	0	0
CN1CCN(c2oc(-c3cccs3)nc2S(=O)(=O)c2ccccc2)CC1	0	13µM	0	0	0
Cc1c(C(=O)N(C)Cc2ccccc2)oc2c(Cl)cccc12	18µM	?	?	0	0
COc1ccc(-c2ccc(SCC(=O)N3c4ccccc4CC3C)nn2)cc1OC (centres undefined)	0	?	0	16.4µM	?
SMILES	MCF10A rereplic	KB-V1 cytotox	KB-3-1 tox	ELG1 repair inh	SW480 rerep
CCn1c(O)c(C=Nc2ccccc2)sc1=S	0	0	0	?	0
CC(=O)NC1=NN(C(C)=O)C(C)(c2ccco2)S1 (centres undefined)	?	?	?	0	?
CN(C)CCNC(=O)c1cccc(-c2cnc3c(NC=O)cc(-c4cccs4)cn23)c1	-	0	0	-	-
CC(C)c1ccc(/C=N/NC(=O)c2ccccn2)cc1	0	0	0	?	0
COc1ccc(C(=O)NCc2cc(C)nc3ccccc23)cc1	?	0	18µM	?	?
Cc1cccc(Nc2nc(N)nc(CN3CCN(c4ccccc4)CC3)n2)c1	0	15µM	0	?	0
CCOC(=O)C(C)(C)N(Cc1ccc(Cl)cc1)S(=O)(=O)c1ccc(Cl)c([N+](=O)[O-])c1	13µM	-	-	18µM	?
COc1ccccc1CNCCS(=O)(=O)NCc1ccccc1	0	0	0	-	0
CCCC(=O)NC(c1ccccc1)c1c(O)ccc2ccccc12 (centres undefined)	0	0	0	0	0
O=C(CCN1CCC(c2ccccc2)C1)c1ccccc1 (centres undefined)	?	0	0	0	?
CCN(Cc1ccccc1)C(=O)c1nn(-c2ccc(OC)cc2)c(=O)c2c1c1ccccc1n2C	0	?	?	18µM	?
O=C(CN1CCN(S(=O)(=O)N2CCCCC2)CC1)Nc1ccc(Cl)c(Cl)c1	?	13µM	?	?	0
COc1ccccc1OCCCCN1CCN(c2ccccc2OC)CC1	0	0	0	0	0
COc1ccc(N2CCN(C(=O)c3ccc(CNS(=O)(=O)c4ccc(C)cc4)cc3)CC2)cc1	?	0	0	0	0
Cc1cnc(NC(=O)c2cc(S(=O)(=O)N(C)C)ccc2N2CCCC2)s1	6.51µM	?	20.6µM	?	?
C=CCNC(=O)c1ccc(NC(=O)C2=CSCCO2)cc1	0	0	0	?	0
COc1ccc(/C=N/NC(=O)c2cc3c(ccc4ccccc43)o2)cc1OC	16µM	?	?	?	?
CC(C)(C)OC(=O)NCC12C=CC(O1)C1C(=O)N(Cc3ccccc3)C(=O)C12 (centres undefined)	0	?	0	23µM	0
CCn1nc(NC(=O)CC(C)C)c2cc3cccc(C)c3nc21	9.2µM	0	0	0	20.6µM
CC1CCN(Cc2c(O)ccc3c(=O)c(-c4nc5ccccc5s4)c(N)oc23)CC1	0	?	0	0	0
COc1ccc(C(=O)/C=C/c2cccc(OCc3ccccc3)c2)cc1CSCC(=O)O	0	?	?	?	0
COc1cc(/C=N/O)c(Br)cc1OCC(=O)Nc1ccccc1C	0	8.2µM	0	0	?
O=C(Nc1cccc(NC(=O)c2ccccc2Cl)c1)c1ccc([N+](=O)[O-])o1	3.66µM	?	?	23.1µM	?
Cc1ccc2cc(CN(Cc3ccco3)C(=S)NCC3CCCO3)c(=O)[nH]c2c1 (centres undefined)	0	?	0	21µM	0
C=CCn1c(-c2cccn(Cc3ccc(Cl)cc3Cl)c2=O)n[nH]c1=S	0	14.6µM	?	0	0
CCCCc1nc(SCC(=O)N2CCCCC2)c2c(=O)n(C)c(=O)n(C)c2n1	0	?	?	?	0
Cc1c(C(=O)N2CCN(c3ccccc3)CC2)sc2ncnc(N3CCC(C)CC3)c12	-	-	-	0	-
O=S(=O)(NCC1CCCO1)c1ccc(NS(=O)(=O)c2ccc(F)cc2)cc1 (centres undefined)	0	0	0	0	0
CCCCCCCOC(=O)C1=C(C)Nc2ncnn2C1c1cccs1 (centres undefined)	?	?	0	?	0
